# Screening data from PubChem.
# Most compounds without a hit are left out; they make up all but 21% or so of the library.
# Pf growth 96h – P. falciparum growth inhibition at 96 hour, primary screen for plastid delayed-death inhibitors | P. falciparum luciferase reporter growth, 96 h | hit rate 6.9% among 320,000 | Potency, µM (series often up to 28.7 µM), most hits filed as inhibitors | AID 504834
#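 Parasite growth measured via integrated firefly luciferase reporter in P. falciparum. Infected erythrocytes at 2% hematocrit, 0.05% parasitemia final were treated 96 hours at 37 C under 5% CO2, and luminescence was read.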
# CHX counter – counter-screen hit for Shiga toxin inhibitors, cycloheximide; cell reporter, cycloheximide protein synthesis inhibition counterscreen; max response, %; hit rate 12% among 300,000; in the data active means max response mostly above about 13%, no sharp cut-off; inactive means mostly below about 14%; further: read at 38.3 µM for the half of the compounds with a filed dose
# Sm TGR block – S. mansoni TGR enzyme inhibition; hit rate 3% among 360,000; purified TGR, DTNB reduction, TNB absorbance 405 nm; Potency, µM (doses to about 114 µM), usual class: inhibitors; Q962Y6; AID 485364; further: nearly all actives have a fitted effect of over 60% in size
#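 First, TGR (20 nM dispensed) and NADPH were mixed with compound. Second, a 15 min room-temperature incubation followed. Third, further NADPH and then DTNB were added to start the reaction. Finally, TNB absorbance was monitored kinetically.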
# NS1 function inh – blocks influenza NS1 protein function | Potency, µM (top dose mostly 46.1 µM) | AID 2326 | hit rate 0.4% among 270,000; calls by dose curve; further: actives are rising curves; nearly all actives have a fitted effect of over 50% in size
#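 Growth recovery, yeast-based: influenza A NS1 expressed in S. cerevisiae causes slow growth, and suppressors are detected by OD600. The parent strain without NS1 is used as positive control.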
# Shiga toxin inh – Shiga toxin inhibition; hit rate 9.2% among 290,000; AID 2315; inhibition, % at 38.7 µM; Vero cells, Shiga toxin protein synthesis inhibition reporter; in the data active means inhibition mostly above about 28%, no sharp cut-off; inactive means mostly below about 43%
# Pf growth 48h – P. falciparum growth inhibition at 48 hours (one generation); P. falciparum luciferase growth in erythrocytes, 48 h; Potency, µM (highest dose often 28.7 µM), actives largely listed as inhibitors; hit rate 5.9% among 310,000
#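 Read-out is firefly luciferase luminescence from an integrated reporter in P. falciparum, so falling signal marks reduced parasite growth. Infected erythrocytes were at 2% hematocrit and 0.1% parasitemia (final) in Albumax-supplemented RPMI 1640.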
# Numbers stand for hits; - = inactive; ? = inconclusive; . = not tested or not shown; + = active, no number; [ ] = another dose, or the depositor's remark. Unless noted, the call rests on the fitted dose curve; in most records, active means well fitted curve in the direction sought with a large enough effect; inconclusive means small, poorly fitted or top-dose-only effect, or another doubt; inactive means no such curve, though single readings can be large; an effect the other way counts as inactive or inconclusive.
SMILES,Pf growth 96h,CHX counter,Sm TGR block,NS1 function inh,Shiga toxin inh,Pf growth 48h
CN(CCC#N)c1ccc(/C=C(\C#N)c2ccccn2)cc1,-,48,-,-,+,-
CC1(C)CN(c2ccsc2C(=O)O)C1=O,-,-,-,-,-,-
COc1ccc(-c2c(O)c3cc(O)cc(O)c3oc2=O)cc1,.,44,.,.,71,.
COc1cccc(CCNC(=O)CCc2nnc(Cc3cc(OC)ccc3OC)o2)c1,-,28,-,-,23,-
Cc1cc(C(=O)OCC(=O)Nc2ccccc2F)c(C)o1,-,15,-,-,98,-
Cc1ccc(C(=O)Nc2cc3c(cc2Cl)OCCCO3)cc1,-,50,-,-,65,-
COC(=O)CCC(=O)Nc1sc2c(c1C#N)CCCC2,?,-,-,-,-,-
O=C(/C=C/c1ccco1)Oc1cccc2cccnc12,5.9µM,-,?,-,-,5.2µM
COCC(C)NC(=O)CCS(=O)(=O)c1nc(-c2ccc(OC)cc2)cc(C(F)(F)F)n1 (stereo unspecified),9.28µM,-,?,-,-,-
Cc1nc(C(C)N(C)Cc2nc(-c3ccc4c(c3)OCO4)no2)c(C)s1 (stereo unspecified),-,51,-,-,-,-
O=C(NCc1ccccc1Cl)c1ccc2c(c1)NC(=O)C(CS(=O)(=O)Cc1ccc(F)cc1Cl)N2 (stereo unspecified),.,.,-,.,.,.
Cc1cc(NCCCN2CCOCC2)n2nc(C)c(-c3ccccc3)c2n1,?,-,-,-,-,?
Cc1sc2ncnc(N3CCC(C(=O)Nc4ccc(Cl)cc4Cl)CC3)c2c1C,?,.,-,.,.,10µM
O=C(c1ccc(F)cc1)[C@@H]1[C@@H](C(=O)c2ccccc2)[C@@]2(C(=O)Nc3ccccc32)[C@H]2c3ccccc3C=CN12,5.22µM,-,44.7µM,-,-,?
CCC(C)(C)n1nnnc1C(c1ccc(OC)c(OC)c1)N1CCN(c2cccc(OC)c2)CC1 (stereo unspecified),-,-,?,-,-,7.4µM
COc1ccc(NC(=O)CN(c2cc(C)cc(C)c2)S(=O)(=O)c2c(C)noc2C)cc1OC,11.7µM,-,-,-,-,?
CC(/C=N/NC(=O)CN1CCN(Cc2ccc(Cl)cc2)CC1)=C\c1ccco1,?,-,79µM,-,-,-
CCCCCCCCCCCC[n+]1ccc2ccccc2c1,3µM,.,.,.,.,0.3µM
CCOC(=O)c1c(C)[nH]c(C)c1C(=O)CSc1nc2ccccc2n1CC,?,-,-,-,-,-
O=C(O)/C(=C\C(=O)c1ccccc1)Nc1ccccc1,-,51.4,-,-,83.5,-
COc1cccc(NC(=O)COc2ccc(C)cc2)c1,?,37,-,-,63,-
CCc1c(C)sc(NC(=O)c2ccoc2C)c1C(N)=O,?,22,-,-,-,-
CN(C)/C=N/C(=S)Nc1ccccc1,-,19.4,.,-,-,-
CCn1cc(S(=O)(=O)Nc2ccc(C)c(Cl)c2)cn1,-,-,-,-,-,-
COc1cc(OC)c(CNC2CCCCCC2)cc1Br,-,-,-,.,-,?
SMILES,Pf growth 96h,CHX counter,Sm TGR block,NS1 function inh,Shiga toxin inh,Pf growth 48h
CCCC1(C(=O)O)NC(c2ccc(OC)cc2O)C2C(=O)N(c3ccc(OC)cc3)C(=O)C21 (stereo unspecified),15µM,-,-,-,-,.
CCCCCN(C(=O)CCC(=O)OCC(=O)N1C(C)CCCC1C)c1c(N)n(CCCC)c(=O)[nH]c1=O (stereo unspecified),-,-,-,-,-,-
COc1ccc(-c2nn(-c3ccccc3)cc2C(=O)O)cc1,-,-,-,-,-,.
CCc1nc(-c2cc(S(=O)(=O)N3CCN(c4ccccc4)CC3)ccc2OC)no1,.,.,-,.,.,.
CN(C)S(=O)(=O)c1ccc(C(=O)OCCn2cnc3c2c(=O)n(C)c(=O)n3C)cc1,?,-,-,.,-,-
CC(C)N(C(=O)COC(=O)c1cccc(C(=O)OCC(=O)N(C(C)C)C(C)C)n1)C(C)C,-,-,-,.,-,-
O=C(NCc1ccco1)c1c(O)c2cccc3c2n(c1=O)CCC3,13.1µM,-,-,-,-,-
CCOC(=O)c1[nH]c(C)c(C(=O)NC2CCCCC2)c1C,9.3µM,-,-,-,-,.
C/C=C(\C)CN1CCC(n2nccc2NC(=O)CCOc2ccccc2)CC1,-,-,-,-,-,?
Clc1cccc(-c2noc3ncnc(NC4CCCCC4)c23)c1,.,.,-,.,.,.
